Measurements from PubChem BioAssay AID651791 (National Center for Advancing Translational Sciences (NCATS), 2012).
Results filed as inconclusive are left out. Active and inactive are the calls of the source. Calls follow the shape of the dose curve; as a rule, active = well fitted inhibition curve with a large enough effect; inconclusive = small, poorly fitted or top-dose-only effect; inactive = no such curve, though single readings can be large or run the other way.
Potency is read from the fitted curve at half-maximal effect.

Assay: InCell qHTS Assay for Inhibitors of the mTORC1 Signaling Pathway in MEF (Tsc2-/-, p53-/-) Cells: Hit Validation;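 also: phospho-S6 Ser235/236 signal normalized to propidium iodide cell count per well; nearly all actives have a fitted effect of over 75% in size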
Details: phospho-rpS6 immunofluorescence, 24 h; activity change, negative = inhibition: at 38.3 µM (top of the series)
With `CCCCN1C(=O)C(O)(c2c(C)[nH]c3ccccc23)c2cc(Br)ccc21` (configuration not stated) the activity change, negative = inhibition was -21.8%. In the case of `Cc1ccc(S(=O)(=O)c2nnn3c2nc(NC2CCCCC2)c2sccc23)cc1C`, the activity change, negative = inhibition was -100%. In the case of `CC(C)N(C(=O)Cn1cc(S(=O)(=O)Cc2ccc(Cl)cc2)c2ccccc21)C(C)C`, the activity change, negative = inhibition was -100%. With `N#Cc1ccc(-c2cccs2)nc1SCc1c(F)cccc1Cl` the activity change, negative = inhibition was -16.8%. Work on `O=C(Cn1cc(SCc2ccccc2)c2ccccc21)N1CCCCCC1` yielded an activity change, negative = inhibition of -100%. `COc1ccc(Oc2nc3c(C)cccn3c(=O)c2/C=C(\C#N)c2nc3ccccc3[nH]2)cc1` showed an activity change, negative = inhibition of -100%. For `COc1ccccc1CCNC(=O)C1CCN(c2nnc(-n3cccc3CNc3ccc(C)cc3)s2)CC1`, the activity change, negative = inhibition was -100%. With `COc1ccc(-c2ccc(CCC(=O)O)n2-c2ccccc2O)cc1` the activity change, negative = inhibition was -7.96%. `Cc1ccc(NC(=O)CCNS(=O)(=O)c2cccc3nonc23)cc1Cl` showed an activity change, negative = inhibition of -100%. For `COc1ccc(C2CC(=O)c3c([nH]c(C(=O)OC4CCCCCC4)c3C)C2)cc1OC` (configuration not stated), the activity change, negative = inhibition was -100%. `O=S(=O)(NCC(c1ccco1)N1CCN(c2ccc(F)cc2)CC1)c1ccccc1` (configuration not stated) showed an activity change, negative = inhibition of -100%. Compound `Nc1nc(Nc2ccccc2F)sc1C(=O)c1ccc(Cl)cc1` has an activity change, negative = inhibition of -100%. With `COc1ccc(-c2n[nH]c3c2C(c2ccc(O)cc2)N(c2ccc(Br)cc2)C3=O)cc1` (configuration not stated) the activity change, negative = inhibition was -100%. In the case of `CCOc1ccc(NC(=O)CSc2oc(-c3ccc(F)cc3)nc2S(=O)(=O)c2ccc(C)cc2)cc1`, the Potency was 4.65 µM (active). With `O=C(/C=C/c1ccco1)Nc1ccc(Cl)c(-c2nc3cc(Cl)ccc3o2)c1` the activity change, negative = inhibition was -100%. With `CCOc1ccc(-c2nc(SCC(=O)c3ccccc3)n[nH]2)cc1` the activity change, negative = inhibition was -2.9%. `COc1cccc(-n2c(-c3ccco3)nc3c(cnn3-c3ccc(C)cc3)c2=O)c1` showed an activity change, negative = inhibition of -100%. With `CCOc1ccc(CCNC(=O)CCc2c(C)nc3cc(-c4ccccc4OC)nn3c2C)cc1` the activity change, negative = inhibition was -100%. With `Cc1ccc(CS(=O)(=O)c2ncc(Cl)c(C(=O)Nc3nnc(C(C)C)s3)n2)cc1` the Potency was 6.56 µM (active). `CC1CCCCN1c1nnc(NC(=O)Nc2ccccc2F)s1` (configuration not stated) gave an activity change, negative = inhibition of -100%. In the case of `COc1cc(Cl)c(C)cc1NC(=O)C1CCN(c2nc3ccccc3n3cccc23)CC1`, the activity change, negative = inhibition was -100%. With `COc1ccc(C)cc1NC(=O)CSc1ccc(-c2ccccn2)nn1` the activity change, negative = inhibition was -100%.
